# Assay results from PubChem BioAssay (NCATS).
# Records with an inconclusive call do not appear. Activity calls are given as the source filed them. The call rests on the fitted dose curve; in most records, active means well fitted cell-killing curve with a large enough effect; inconclusive means small, poorly fitted or top-dose-only effect, or effect the other way; inactive means no such curve, though single readings can be large or run the other way.
# Experiment: Quantitative High-Throughput drug screen in 47 multiple myeloma cell lines against the NCATS MIPE library collection: XG1_PLB cell viability assay (AID 1919866); further: nearly all actives have a fitted effect of over 35% in size
# Conditions: CellTiter-Glo ATP, 48 h; series mostly up to 45.8 µM; viability: at the top concentration
# From the text: PI: Beverly A. Mock Ph.D.
# Laboratory of Cancer Biology and Genetics,
# Center for Cancer Research, National Cancer Institute,
# National Institute of Health, Bethesda, Maryland
# Drug resistance and disease progression are common in multiple myeloma (MM) patients, underscoring the need for new therapeutic combinations. […] We hypothesized that effective combinations would reduce MYC expression and enhance p16 activity. […] These preclinical data identify potentially useful drug combinations for evaluation in drug-resistant MM and reveal potential mechanisms of combined drug sensitivity.
# Described herein is the primary MIPE qHTS used to cherrypick compounds. Validated compounds were then further tested for potential synergistic activiy.
# [1] Peat TJ, Gaikwad SM, Dubois W, Gyabaah-Kessie N, Zhang S, Gorjifard S, Phyo Z, Andres M, Hughitt VK, Simpson RM, Miller MA, Girvin AT, Taylor A, Williams D, D'Antonio N, Zhang Y, Rajagopalan A, Flietner E, Wilson K, Zhang X, Shinn P, Klumpp-Thomas C, McKnight C, Itkin Z, Chen L, Kazandijian D, Zhang J, Michalowski AM, Simmons JK, Keats J, Thomas CJ, Mock BA. Drug combinations identified by high-throughput screening promote cell cycle transition and upregulate Smad pathways in myeloma. Cancer Lett. 2023 Aug 1;568:216284. doi: 10.1016/j.canlet.2023.216284. Epub 2023 Jun 24. PMID: 37356470; PMCID: PMC10408729.
# SEQUENCE No. (e.g., 1, 2, 3, etc.); […] (e.g., Cells, Incubation, Reagent, etc.); VALUE and DESCRIPTION.
# 1; Cells; 5 uL; white, solid bottom 1536-well Greiner assay plate.
# 2; Compounds; 23 nL; Kalypsis pin tool (Wako USA) equipped with a 1536-well pin head to transfer to the assay plates.
# 3; Incubation; 48 hours; 37C incubation.
# 4; Reagent;5uL; CellTiter Glo (Promega).
# 5; Detector; 425V; Luminescence; Viewlux PerkinElmer.
# NOTES (numbers refer to Sequence numbers above)
# 1. The cell-based screening methods employed in this study were like those previously published. Briefly, the corresponding myeloma cell lines were screened in 1,536-well plates with 500 cells, 5-uL per well for inhibition of cell viability (assessed by measuring ATP levels with CellTiterGlo).
# 2. NCATS MIPE 4.0 library of approved and investigational drugs were added using the Kalypsis pin tool. Wells treated with DMSO only for 100% viability and media only for 0% viability were used as controls.
# 3. The assay plates were covered and incubated for 48 hours in a 37C, 5% CO2 incubator with controlled humidity.
# 4. After 48 hours, CellTilter-GloTM luminescent substrate mix (Promega) reagent was added to the assay plate and plates we incubated for 5 min at room temperature.
# 5. Signal was measured as median relative luminescence units on a ViewLux (PerkinElmer) multiplate reader.
# [1] Heske CM, Davis MI, Baumgart JT, Wilson K, Gormally MV, Chen L, Zhang X, Ceribelli M, Duveau DY, Guha R, Ferrer M, Arnaldez FI, Ji J, Tran HL, Zhang Y, Mendoza A, Helman LJ, Thomas CJ. Matrix Screen Identifies Synergistic Combination of PARP Inhibitors and Nicotinamide Phosphoribosyltransferase (NAMPT) Inhibitors in Ewing Sarcoma. Clin Cancer Res. 2017 Dec 1;23(23):7301-7311. doi: 10.1158/1078-0432.CCR-17-1121. Epub 2017 Sep 12. PMID: 28899971; PMCID: PMC6636827.
# Potency means the concentration at half of the fitted maximal effect.
Compound,viability,Potency
Cc1ccccc1C(C(=O)NC1CCCCC1)N(C(=O)CNc1ccc(C#N)cc1)c1cccc(F)c1 (stereo not given),129% (inactive),
Nc1ncnc2c1ncn2[C@@H]1O[C@H](CO)[C@@H](O)[C@@H]1O,,0.935 µM (active)
CC[C@H](C)C(=O)O[C@H]1C[C@H](O)C=C2C=C[C@H](C)[C@H](CC[C@@H](O)C[C@@H](O)CC(=O)O)[C@H]21,121% (inactive),
CN[C@H]1[C@@H](O[C@@H]2[C@H](O[C@@H]3[C@@H](O)[C@@H](O)[C@@H](N=C(N)N)[C@@H](O)[C@@H]3N=C(N)N)O[C@H](C)[C@@]2(O)C=O)O[C@@H](CO)[C@@H](O)[C@H]1O,123% [at 15.3 µM] (inactive),
C[C@@H]1CCO[C@H]2Cn3cc(C(=O)NCc4ccc(F)cc4F)c(=O)c(O)c3C(=O)N12,,26.4 µM (active)
CC=C(C(=CC)c1ccc(O)cc1)c1ccc(O)cc1,,16.6 µM (active)
CCCCCOC(=O)Nc1nc(=O)n([C@@H]2O[C@H](C)[C@@H](O)C2O)cc1F (stereo not given in full),,18.7 µM (active)
CNC1CCC(N(Cc2cccc(-c3ccncc3)c2)C(=O)c2sc3ccccc3c2Cl)CC1 (stereo not given),,9.35 µM (active)
CCCC1OC2C[C@@H]3[C@H]4CCC5=CC(=O)C=C[C@]5(C)[C@H]4C(O)C[C@]3(C)[C@]2(C(=O)CO)O1 (stereo not given in full),112% (inactive),
CC[C@H]1OC(=O)[C@H](C)[C@@H](O[C@H]2C[C@@](C)(OC)[C@@H](O)[C@H](C)O2)[C@H](C)[C@@H](O[C@@H]2O[C@H](C)C[C@H](N(C)C)[C@H]2O)[C@](C)(O)C[C@H](C)C(=NOCOCCOC)[C@H](C)[C@@H](O)[C@]1(C)O,90.5% (inactive),
C[C@@H]1CC=CC=CC=CC=C[C@@H](O[C@@H]2O[C@H](C)[C@@H](O)[C@H](N)[C@H]2O)C[C@@H]2O[C@](O)(C[C@@H](O)C[C@@H]3O[C@@H]3C=CC(=O)O1)C[C@H](O)[C@@H]2C(=O)O,,4.69 µM (active)
CCOC(=O)[C@H]1O[C@H]1C(=O)N[C@@H](CC(C)C)C(=O)NCCC(C)C,102% (inactive),
Cn1c(=O)c(-c2c(Cl)cccc2Cl)cc2cnc(Nc3cccc(C(=O)O)c3)nc21,,0.296 µM (active)
N=C1SC(=Cc2ccc(-c3ccc4c(c3)C(=O)NC4=O)o2)C(=O)N1c1ccc(Br)cc1,,2.35 µM (active)
COc1ccc(-c2cc3nccn3c(Nc3ncccc3C(N)=O)n2)cc1OC,,1.05 µM (active)
COc1cc2nccc(Oc3ccc(NC(=O)Nc4ccc(F)cc4F)c(F)c3)c2cc1OC,106% (inactive),
CC[C@H](C)n1cc(C)c2c(C(=O)NCc3c(C)cc(C)[nH]c3=O)cc(-c3ccc(N4CCNCC4)nc3)cc21,,9.35 µM (active)
O=C(O)Cc1cccc(OCCCN(Cc2cccc(C(F)(F)F)c2Cl)CC(c2ccccc2)c2ccccc2)c1,,20.9 µM (active)
O=C(O)CCC=CCC[C@@H]1[C@H](N2CCCCC2)[C@@H](O)C[C@@H]1OCc1ccc(-c2ccccc2)cc1,119% (inactive),
COc1nc(C)cnc1NS(=O)(=O)c1cccnc1-c1ccc(-c2nnco2)cc1,119% (inactive),

Compound,viability,Potency
CCOc1ccccc1N=Nc1c(C)[nH]n(-c2nc(-c3ccccc3)cs2)c1=O,,1.05 µM (active)
NC[C@H]1O[C@H](O[C@@H]2[C@@H](O)[C@@H](O[C@H]3O[C@H](CO)[C@@H](O)[C@H](N)[C@@H]3O)[C@H](N)C[C@@H]2N)[C@H](O)[C@@H](O)[C@H]1O,108% (inactive),
Cn1cc(-c2ccc3nnc(Sc4ccc5ncccc5c4)n3n2)cn1,,26.4 µM (active)
CC(C)(F)C[C@H](N[C@@H](c1ccc(-c2ccc(S(C)(=O)=O)cc2)cc1)C(F)(F)F)C(=O)NC1(C#N)CC1,102% (inactive),
O=c1[nH]c(=O)n([C@H]2C[C@@H](O)[C@@H](CO)O2)cc1I,105% (inactive),
CCC(=O)NCC[C@@H]1CCc2ccc3c(c21)CCO3,105% (inactive),
C[C@]12C=CC(=O)C=C1CC[C@@H]1[C@@H]2[C@@H](O)C[C@@]2(C)[C@@H]1CC[C@]2(O)C(=O)CO,117% (inactive),
N#CC(c1ccnc(NCCc2cccnc2)n1)c1nc2ccccc2s1 (stereo not given),,10.5 µM (active)
COc1cc2nccc(Oc3ccc(NC(=O)Nc4cc(C)on4)c(Cl)c3)c2cc1OC,,1.66 µM (active)
COc1nccc(-c2c(-c3ccc(F)cc3)ncn2C2CCNCC2)n1,,14.8 µM (active)
CC(=O)N1CCN(c2ccc(OCc3nn(C)c(C)c3-c3cccc4c(CCCOc5cc(C)c(Cl)c(C)c5)c(C(=O)O)n(Cc5cccnc5)c34)cc2)CC1,,5.9 µM (active)
Nc1[nH]nc2nnc(-c3c(-c4ccccc4)nn4ccccc34)cc12,,6.62 µM (active)
Cc1cn([C@@H]2C[C@@H](O)[C@H](CO)O2)c(=O)[nH]c1=O,75.9% (inactive),
C[C@H]1O[C@@H](n2cc(F)c(=O)[nH]c2=O)[C@H](O)[C@H]1O,,8.33 µM (active)
CC(=O)OCC(=O)[C@@]12OC(C)(C)O[C@H]1C[C@H]1[C@@H]3C[C@H](F)C4=CC(=O)C=C[C@]4(C)[C@@]3(F)[C@@H](O)C[C@@]12C,129% (inactive),
Cc1[nH]c(C=C2C(=O)Nc3ccc(S(=O)(=O)N(C)c4cccc(Cl)c4)cc32)c(C)c1C(=O)N1CCN(C)CC1,,11.8 µM (active)
CCN(CC)CCCCNc1nc2cc(Cl)c(Cl)cc2nc1-c1ccc(-c2cccs2)s1,,8.33 µM (active)
CO[C@H]1O[C@@H]2O[C@@]3(C)CC[C@@H]4[C@@H](C)CC[C@@H]([C@H]1C)[C@@]24OO3,,2.96 µM (active)
Cc1ccc(S(=O)(=O)OCC(=O)Nc2ccc(C(=O)O)c(O)c2)cc1,,7.43 µM (active)
CON(C)C(=O)N1N=C(c2cc(F)ccc2F)S[C@]1(CCCN)c1ccccc1,18.9% (inactive),
